Where “and” joins values, the source holds several entries; their conditions need not be identical. Equal entries are not always repeated. This is part of a sample that, as a whole, favours compounds with a hit. Of some 79,000 tested, about 15% had one in any assay. Unmarked numbers belong to inactive results. Calls of active or inactive are those of the source. No stated cut-off is given here; in the data, active means growth inhibition above about 70%; inactive means the rest.
Columns and labels:
[1] = NCI Yeast Anticancer Drug Screen. Data for the mec2-1 strain (AID 157); settings: S. cerevisiae mec2-1 strain, stronger effect = higher value
In short: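 Vehicle-treated cultures served as reference for growth inhibition of compound-exposed mec2-1 yeast.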

[2] = NCI Yeast Anticancer Drug Screen. Data for the sgs1 mgt1 strain (AID 161);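 further: 0% = growth of cultures given vehicle only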; settings: S. cerevisiae sgs1 mgt1 strain, stronger effect = higher value
In short: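 Genetically altered yeast, compound exposure, growth inhibition relative to vehicle.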

[3] = NCI Yeast Anticancer Drug Screen. Data for the cln2 rad14 strain (AID 165);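 further: 0% = growth equal to vehicle treated cultures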; settings: S. cerevisiae cln2 rad14 strain, stronger effect = higher value
In short: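 Each compound was tested on cln2 rad14 yeast. Inhibition of growth was calculated against vehicle-exposed controls.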

[4] = NCI Yeast Anticancer Drug Screen. Data for the bub3 strain (AID 167); settings: S. cerevisiae bub3 mutant strain, stronger effect = higher value
In short: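 In this screen, a yeast mutant lacking normal mitotic checkpoint function is challenged with compound. Relative growth versus vehicle gives the inhibition value.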

[5] = NCI Yeast Anticancer Drug Screen. Data for the mlh1 rad18 strain (AID 175); settings: S. cerevisiae mlh1 rad18 strain growth inhibition, stronger effect = higher value
In short: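 Vehicle-treated cultures served as the reference for growth inhibition in a yeast strain carrying DNA damage repair alterations exposed to each compound.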

[6] = NCI Yeast Anticancer Drug Screen. Data for the rad50 strain (AID 155);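 further: 0% = growth of vehicle-only cultures of the same strain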; settings: S. cerevisiae rad50 strain growth inhibition, stronger effect = higher value
In short: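 DNA repair mutant yeast, compound exposure, growth read-out; inhibition is taken relative to vehicle.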

[7] = at 5.0 µM (retest, dose inferred, filed as 0.5)
[8] = at 50.0 µM (retest, dose inferred, filed as 5.0)

| Compound | growth inhibition [1, 7] | growth inhibition [1, 8] | growth inhibition ([1]; at 50.0 µM) | growth inhibition [2, 7] | growth inhibition [2, 8] | growth inhibition ([2]; at 50.0 µM) | growth inhibition [3, 7] | growth inhibition [3, 8] | growth inhibition ([3]; at 50.0 µM) | growth inhibition [4, 7] | growth inhibition [4, 8] | growth inhibition ([4]; at 50.0 µM) | growth inhibition [5, 7] | growth inhibition [5, 8] | growth inhibition ([5]; at 50.0 µM) | growth inhibition [6, 7] | growth inhibition [6, 8] | growth inhibition ([6]; at 50.0 µM) |
| --- | --- | --- | --- | --- | --- | --- | --- | --- | --- | --- | --- | --- | --- | --- | --- | --- | --- | --- |
| Cc1nc2[nH]cc(C)c2c(=O)[nH]1 | -4% | -14% | -2.25% | -1% | -7% | 4.1% | -11% | -4% | 35.1% | 2% | -15% | 4.6% | -10% | -14% | -8.2% | – | – | – |
| O=C(OCC1CCCO1)N(c1ccccc1)c1ccccc1 (stereo not drawn) | 15% | 21% | 24.3% | 18% | 20% | 46.9% | 30% | 21% | -11.4% | 0% | 16% | 2% | 16% | 40% | 37.7% | 12% | -5% | 23.1% |
| O=C(NNc1ccccc1)c1ccc([N+](=O)[O-])cc1 | 10% | 96% (active) | 99.2% (active) | 34% | 97% (active) | 99% (active) | 20% | 96% (active) | 92% (active) | 25% | 96% (active) | 99.6% (active) | 32% | 97% (active) | 98.7% (active) | 31% | 95% (active) | 99% (active) |
| CCCCCCCCCCN1CCN(C(=O)OCC)CC1 | 54% | 77% (active) | 72.2% (active) | 67% | 97% (active) | 94.7% (active) | 58% | 67% | 90.7% (active) | 62% | 80% (active) | 95.8% (active) | 79% (active) | 91% (active) | 89.2% (active) | 51% | 68% | 95% (active) |
| CCN(CC)c1ccc2nc3ccc(N(CC)CC)cc3[n+](-c3ccccc3)c2c1 | 100% (active) | 99% (active) | 93.7% (active) | 92% (active) | 99% (active) | 98.7% (active) | 79% (active) | 98% (active) | 97.5% (active) | 98% (active) | 98% (active) | 98.7% (active) | 99% (active) | 99% (active) | 98.7% (active) | 97% (active) | 98% (active) | 92.1% (active) |
| CCCCCCCC/C=C\CCCCCCCC(=O)NCC[N+](C)(C)C | 17% | 100% (active) | 99.7% (active) | 53% | 99% (active) | 99.7% (active) | 10% | 99% (active) | 97.4% (active) | 83% (active) | 100% (active) | 99.3% (active) | 10% | 99% (active) | 99.5% (active) | – | – | – |
| CCOC(=O)CCC(N)C(=O)OCC (stereo not drawn) | – | – | -4.05% and -5.05% and -0.15% | – | – | 8.4% and -2% and -19.9% | – | – | 5.9% and -29.1% and -40.6% | – | – | 1.45% and 7.05% and -8.7% | – | – | 10.9% and 23.9% and -16.1% | – | – | 20.8% and 1.45% and -26.1% |
| CN(C)c1ccc(/C=C/c2ccnc3ccccc23)c(O)c1 | -4% | -4% | 28.6% | 0% | -6% | 58.9% | 3% | -3% | 34% | -4% | -6% | 40.9% | -8% | -2% | 68.8% | 0% | -6% | 57% |
| CCn1c2ccccc2c2ccc(C3C(C(=O)OC)=C(C)NC(C)=C3C(=O)OC)cc21 | -14% | 14% | 76% (active) | -2% | 9% | 80.8% (active) | -14% | 26% | 83.2% (active) | -6% | 15% | 85% (active) | 1% | 8% | 85% (active) | -3% | 8% | 79.4% (active) |
| O=C1CC(c2ccccc2)C(c2ccccc2)CO1 (stereo not drawn) | 35% | 99% (active) | 92.7% (active) | 52% | 98% (active) | 91.5% (active) | 13% | 98% (active) | 93.8% (active) | 56% | 97% (active) | 94% (active) | 74% (active) | 99% (active) | 93.7% (active) | 85% (active) | 99% (active) | 84.9% (active) |
| CC(=O)NC1CCCCC1c1ccc(C2CCCCC2NC(C)=O)cc1 (stereo not drawn) | -8% | 9% | -9.3% | -4% | 19% | 5.3% | -69% | -6% | 66.8% | -4% | 1% | -2.45% | 3% | 3% | 1.9% | – | – | – |
| OCc1c(-c2cccc3ccccc23)sc(-c2cccc3ccccc23)c1CO | 20% | 85% (active) | 92.8% (active) | 44% | 56% | 86.8% (active) | 63% | 81% (active) | 86.6% (active) | 39% | 82% (active) | 86.5% (active) | 65% | 70% (active) | 88.4% (active) | 59% | 74% (active) | 90% (active) |
| c1cc(CCSSCCc2ccncc2)ccn1 | 1% | 87% (active) | 50.9% | -1% | 79% (active) | 33.5% | 4% | 42% | 72.8% (active) | 1% | 98% (active) | 38.4% | 2% | 92% (active) | 30.3% | 7% | 89% (active) | 27.5% |
